Screen size: about 360,000 compounds; about 5,000 (1.4%) were called active. The list comes from a sample in which actives are over-represented; it also holds similar structures and randomly drawn compounds. Values without a mark were called inactive.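 Rule for the calls: active = inhibition of 50% or more, scaled per plate between neutral and stimulator controls; inactive = the rest.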

This assay is described as follows: mitochondrial permeability transition pore inhibitors, primary screen, biochemical, isolated mouse mitochondria, absorbance (AID 602449).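 Note: 0% = DMSO wells given calcium and 100% = 1 mM EGTA wells.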 The conditions noted are these: Ca2+ swelling absorbance, 30 min, at 10 µM, active compounds read high.
For `CCCCN(C(=O)/C=C/c1ccco1)c1c(N)n(CC(C)C)c(=O)[nH]c1=O`, the inhibition – broadly, the drop in the measured response relative to a control, in per cent – was 0%.
The value for `Oc1c(Br)cccc1/C=N/Nc1c(F)c(F)c(F)c(F)c1F` was 102% (active); that for `COc1ccc(NC(=O)C(c2ccncc2)n2c(=O)c(-c3cc4ccccc4[nH]3)nc3ccccc32)cc1` (stereo unspecified) was 4.2%.
`CCc1nc2c(OCc3ccc(C(F)(F)F)cc3)cccn2c1N(C)C(=O)CC(C)C`: the inhibition was 0.1%.
`Cc1ccc(NC(=O)OCCNC(=O)c2ccncc2)cc1`: the inhibition was -2.2%.
The value for `S=C(Nc1cccc(Br)c1)N1CCn2cccc2C1c1cccnc1` (stereo unspecified) was 63.5% (active).
For `COc1ccc(CN2CCOC2=O)cc1OC`, the inhibition was 0.9%.
With `Cc1cc(Br)ccc1NC(=O)c1cnc(N2CCN(c3ccccn3)CC2)c2ccccc12` the figure was 0.4%.
In the case of `CC1(C)C2CCC1(CS(=O)(=O)NCCc1c[nH]c3ccccc13)C(=O)C2` (stereo unspecified), the inhibition was 0.4%.
The value for `COc1ccc(OCCNS(=O)(=O)Cc2ccccc2)cc1` was 0.9%; that for `Cc1ccc(NC(=O)COc2ccc(-n3ccnc3)cc2)cc1Cl` was 83.4% (active).
On to `CCCCC(=O)N(C)c1c(CC)nc2c(OCc3ccc(Cl)cc3Cl)cccn12`, for which the inhibition was -1.5%.
Take `COc1ccc(/C=C/C(=O)c2c(O)cc(OC)cc2OC)cc1`: the inhibition was 1.2%.
As for `COC(=O)c1ccc2c(c1)S(=O)(=O)NC(=NCCCN1CCOCC1)S2`, the inhibition is 0.8%.
`O=C1CC(c2ccccc2)=NN1c1ccc([N+](=O)[O-])cc1`: the inhibition is 91.3% (active).
With `O=C(NC(=S)NC1CCS(=O)(=O)C1)c1cccc([N+](=O)[O-])c1` (stereo unspecified) the figure was -0.7%.
The value for `O=C(CN(c1cccc(Cl)c1)S(=O)(=O)c1ccccc1)NN=C1CCCC1` was 0.3%.
For `CC1(C)C2CC=C(/C=N/NC(=O)C3CC3)C1C2` (stereo unspecified), the inhibition was -1.7%.
Turning to `CCOC(=O)c1ccc(NC(=S)N2CCCC2)cc1`, the inhibition was -9.2%.
Take `S=C(NCCc1ccccc1)N1CCn2cccc2C1c1ccncc1` (stereo unspecified): the inhibition was -5.1%.
With `CCN(CC)S(=O)(=O)c1ccc(N(C)Cc2cccc(OC)c2OC)nc1` the figure was 3.9%; with `O=C(N/N=C/c1ccc(O)c(O)c1)C1c2ccccc2Oc2ccccc21`, 104% (active); with `CC1(C)S[C@@H]2[C@H](NC(=O)COc3ccccc3)C(=O)N2C1C(=O)OCc1ccccc1` (stereo partly specified), 2.2%.
As for `O=C(COC(=O)c1ccccc1NC(=O)c1ccco1)Nc1ccc2c(c1)OC(F)(F)O2`, the inhibition is 60.9% (active).
With `CC(NC(=O)COC(=O)c1ccc2ccccc2n1)c1ccccc1` (stereo unspecified) the figure was -0.2%.
With `CSCCC1NC(=O)N(CC(=O)Nc2cccc(S(=O)(=O)N3CCCCCC3)c2)C1=O` (stereo unspecified) the figure was 1.2%; with `Cn1nccc1C(=O)NC1CCCc2c1cnn2-c1ccc(F)cc1F` (stereo unspecified), 89.9% (active); with `CC(Nc1ccc([N+](=O)[O-])cc1[N+](=O)[O-])c1ccccc1` (stereo unspecified), 1%.
The value for `CCC1=C(OC(=O)N(CC)CC)N2C(=O)OC(=NCCc3c[nH]c4ccccc34)[C@]2(C)[C@H]2C1=CC[C@H]1C(=O)N(CC)C(=O)[C@H]12` was 0%; that for `Cc1ccc2cc(CN(c3ccc(C)c(C)c3)S(C)(=O)=O)c(=O)[nH]c2c1` was -0.6%; that for `COc1cccc(NC(=O)CSc2nnc(Cc3ccc(OC)c(OC)c3)o2)c1` was -0.5%.
Regarding `Cc1nc(-c2nnc(SCC(=O)Nc3cc(C(F)(F)F)cc(C(F)(F)F)c3)n2C)cs1`, the inhibition is 4.6%.
With `COc1ccccc1N(CC(=O)Nc1ccc(C(F)(F)F)cc1)S(C)(=O)=O` the figure was -0.2%.
The value for `CCCNC(=O)c1cc(C2CCCCN2S(=O)(=O)c2cn(C)cn2)on1` (stereo unspecified) was 0.2%.
With `CC(=N\NC(=O)c1cc(Br)ccc1O)/C(=N/O)C(=O)Nc1ccccc1`, the inhibition was 76.8% (active).
As to `CCN1CCC2(CC1)N=C(c1ccc(F)cc1)C(=S)N2C(=O)c1ccc(C)cc1`, the inhibition is -2.8%.
With `CCOC(=O)N1CCN(C(=O)C2CCN(S(=O)(=O)c3cc(Cl)ccc3OCC)CC2)CC1`, the inhibition is -0.2%.
With `CCCCCC(O)c1cccc(OCc2ccc3ccccc3n2)c1` (stereo unspecified) the figure was 50.9% (active).
As for `CCCNC(=O)NCc1ccc(N2CCCC2=O)cc1`, the inhibition is 2.2%.
For the molecule `NS(=O)(=O)c1ccc(NC(=S)Nc2ccc(Br)c(Cl)c2)cc1`, the inhibition was 102% (active).
The value for `Clc1ccc(-c2cc(-c3ccccn3)on2)c(Cl)c1` was 2.1%; that for `O=C(c1ccc2c(c1)OCCO2)C1CCN(S(=O)(=O)c2cccc(F)c2)CC1` was -4.7%.
The value for `CC(=O)c1c(C)[nH]c(C(=O)OCC(=O)Nc2sc3c(c2C#N)CCCC3)c1C` was 98.8% (active); that for `O=C(NC(Cc1c[nH]c2ccccc12)C(=O)O)/C(=C/c1ccco1)NC(=O)c1ccccc1` (stereo unspecified) was -1%.
In the case of `Cc1cc([N+](=O)[O-])ccc1NCc1cccc([N+](=O)[O-])c1`, the inhibition is 6.8%.
Consider `CC1CCCCC12NC(=O)N(CC(=O)OCc1c(F)cccc1Cl)C2=O` (stereo unspecified), for which the inhibition is 1.5%.
As for `CN(C)C(=O)N=NC(=O)N(C)C`, the inhibition was 4.3%.
The value for `N#CCCN(C(=O)Nc1ccc(Cl)c(Cl)c1)C1CCCCC1` was 20.5%; that for `COc1ccc(CCNC(=O)COC(=O)Cc2cc(OC)c(OC)c(OC)c2)cc1` was 0%; that for `CC(C)(c1ccccc1)c1ccc(OCCN2CCCC2)cc1` was 2%.
With `O=C(NCc1cc(C(F)(F)F)cc(C(F)(F)F)c1)C1CC(c2cccc(F)c2)=NO1` (stereo unspecified) the figure was 2%; with `Cc1cc(C)cc(NS(=O)(=O)c2ccc(Oc3ncc(C(F)(F)F)cc3Cl)cc2)c1`, 50.8% (active); with `CSc1ccc(/C=C2\NC(=O)NC2=O)cc1`, 0.6%.
With `COc1ccc(NC(=S)NCc2cccs2)c(OC)c1`, the inhibition is 2.2%.
With `CCC(c1nc2ccccc2[nH]1)n1c(=O)c(-c2cccs2)nc2ccccc21` (stereo unspecified), the inhibition is 2.6%.
Take `CC(=O)N1CCC(N(C(=O)Nc2ccc(Cl)cc2)C(C)C)CC1`: the inhibition was 2.8%.
Regarding `Cc1ccc(C)c(NC(=O)C2CC(=O)N(C(C)C)C2)c1` (stereo unspecified), the inhibition was -0.7%.
With `CC(C)N1C(=S)SC(C)(C)C1n1oc(=O)n(-c2ccc(Cl)c(Cl)c2)c1=O` (stereo unspecified) the figure was 92.3% (active); with `COc1ccc(Br)cc1C(=O)Nc1cccc(C)c1C`, -1.2%.
Take `CCn1cc(CN2CCC(C(=O)Nc3cccc(-c4cccc(Cl)c4)c3)CC2)cn1`: the inhibition was -0.3%.
With `Cc1cc(C)cc(OCC(=O)Nc2cc(NC(=O)COc3cc(C)cc(C)c3)cc(C(=O)O)c2)c1` the figure was 1.6%; with `O=[N+]([O-])c1cccc(S(=O)(=O)N2CCCCCC2)c1`, -1%; with `COc1ccc(Sc2ccc(NC(=O)c3cccc(Cl)c3)cc2C#N)cc1`, 80.5% (active).
With `C=CCNC(=O)CCCOc1cccc(C)c1`, the inhibition is 1.5%.
With `Cc1cc(C(=O)O)c(S(C)(=O)=O)s1` the figure was 0%; with `CCOC(=O)C1CSC(CC(=O)Nc2ccc(OCC)cc2)C(=O)N1` (stereo unspecified), 3.6%.
The value for `CCC(=O)OCc1c(C(F)(F)F)nn(C)c1Oc1cccc(C(F)(F)F)c1` was 1.5%.
With `COc1ccc(NC(C)=O)cc1NC(=O)CN1CCN(C2c3ccccc3-c3ccccc32)CC1` the figure was -1.5%.
As for `CC(=O)Nc1ccc(OCC(O)CN2CCN(c3ccccc3Cl)CC2)cc1` (stereo unspecified), the inhibition was -1.1%.
Consider `O=C(c1ccc(N2CCOCC2)c([N+](=O)[O-])c1)N1CCN(c2ccccc2F)CC1`, for which the inhibition is 0%.
With `CC(=O)OC1CCC2C3CCC4=C(CC(F)C(=O)C4)C3CCC12C` (stereo unspecified) the figure was 1.6%; with `N#Cc1cc([N+](=O)[O-])ccc1NC(=O)COC(=O)c1cnccn1`, -1.8%.
The value for `Cc1ccc(N(Cc2ccccc2O)C(=O)c2ccccc2F)cc1` was 0.4%; that for `CCC(C)NC(=O)CN(C1CCCCC1)S(C)(=O)=O` (stereo unspecified) was -1.2%; that for `Cc1cccc(NS(=O)(=O)c2ccc(C(=O)NCC(C)(C)N3CCOCC3)cc2)c1C` was 1.5%.
Consider `COc1ccccc1C(=O)NC(=S)Nc1ccccc1N1CCCCC1`, for which the inhibition was 1.3%.
For `CSc1nccc(NC(=O)c2ccc(C(C)(C)C)cc2)n1`, the inhibition is 95.6% (active).
Turning to `O=C(OC1CCOC1=O)c1cccc(S(=O)(=O)Nc2ccc(F)cc2)c1` (stereo unspecified), the inhibition is 2.8%.
For `Cc1ccc(F)cc1NC(=O)Cc1nn(C)c(=O)c2ccccc12`, the inhibition was 69.1% (active).
The value for `Cc1ccccc1N1CC(C(=O)Nc2ccc(S(=O)(=O)N3CCCC3)cc2)CC1=O` (stereo unspecified) was -2.9%; that for `CCc1cccc(CC)c1NC(=O)COc1ccccc1C(=O)c1cc(C#N)c(=O)n(C2CCCCC2)c1` was 1%; that for `Cc1ccc(C(=O)NC23CC4CC(CC(C4)C2)C3)c(Cl)c1` was -0.2%.
Take `Cc1ccc(C(=O)OCC(=O)NC2CCCCCCC2)cc1C`: the inhibition was -1.2%.
As to `CCOc1ccc(C(O)Cn2c(=N)n(CCN3CCCCC3)c3ccccc32)cc1` (stereo unspecified), the inhibition was 3.5%.
The value for `Cc1c(C(=O)NCCN2C(=O)S/C(=C\c3cccs3)C2=O)cccc1[N+](=O)[O-]` was 1.1%; that for `COc1cccc(NC(=O)c2ccccc2N(Cc2ccccc2)S(C)(=O)=O)c1` was 0%.
The value for `CC(C)c1ccccc1OCC(O)CN(CC(O)COc1cccc2ccccc12)C(C)C` (stereo unspecified) was 61.5% (active); that for `CC(C)(C)c1cc(NC(=O)NN2CCOCC2)nn1-c1c(Cl)cc(Cl)cc1Cl` was -1.3%.
Regarding `CCCCc1ccc(NC(=O)NCc2cccnc2)cc1`, the inhibition was -0.3%.
The value for `COCCNC(=S)N1CCC(NC(=O)C23CC4CC(CC(C4)C2)C3)CC1` was -2.3%; that for `Cc1c(C(=O)OC(C)C)sc(NC(=O)c2cccnc2)c1C#N` was 67.6% (active).

For the origin of these results see PubChem BioAssay AID602449 (Sanford-Burnham Center for Chemical Genomics, 2012).
